{"source": "PubChem BioAssay AID485341", "about": "(National Center for Advancing Translational Sciences (NCATS), 2010)", "note": "Out of some 330,000 compounds screened, about 1,700 (0.52%) were called active. This excerpt belongs to a sample that is enriched for actives. Values without a mark were called inactive. Calls follow the shape of the dose curve; as a rule, active = well fitted inhibition curve with a large enough effect; inconclusive = small, poorly fitted or top-dose-only effect; inactive = no such curve, though single readings can be large or run the other way. Potency is read from the fitted curve at half-maximal effect."}
{"target": "Beta-lactamase (Escherichia coli (strain K12)) (UniProt P00811)", "sequence (P00811 whole entry, looked up)": "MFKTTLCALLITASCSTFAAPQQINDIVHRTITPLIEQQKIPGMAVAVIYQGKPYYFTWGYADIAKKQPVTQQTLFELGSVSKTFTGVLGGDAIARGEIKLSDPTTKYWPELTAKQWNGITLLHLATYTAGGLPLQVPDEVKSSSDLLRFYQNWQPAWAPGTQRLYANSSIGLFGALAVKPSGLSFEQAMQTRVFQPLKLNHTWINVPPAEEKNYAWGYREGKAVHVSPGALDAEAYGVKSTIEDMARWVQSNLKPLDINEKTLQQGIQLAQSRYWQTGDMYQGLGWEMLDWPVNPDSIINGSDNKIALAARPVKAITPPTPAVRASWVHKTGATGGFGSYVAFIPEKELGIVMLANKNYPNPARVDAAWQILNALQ", "assay": "qHTS Inhibitors of AmpC Beta-Lactamase (assay without detergent); also: nearly all actives have a fitted effect of over 20% in size", "conditions": "AmpC nitrocefin hydrolysis, absorbance 480 nm, 0.0001% Triton; series mostly up to 57.1 µM; activity change, negative = inhibition: at the top concentration", "description": "NIH Molecular Libraries Probe Production Network [MLPCN] NIH Chemical Genomics Center [NCGC] Assay Provider: Professor Brian Shoichet, UCSF Assay Overview: This aggregation profiling approach exploits the sensitivity of aggregate formation to detergent. Inhibition of b-lactamase is measured in the presence and absence of 0.01% Triton X-100. This particular assay had the prescence of 0.01% Triton X-100. See Pubchem assay \"Promiscuous and Specific Inhibitors of AmpC Beta-Lactamase (assay without detergent)\" for related screen. Compounds that inhibit only in the absence of detergent are considered likely promiscuous aggregators. A screen of 1,030 compounds was performed in Brian Shoichet's lab in 96-well format. AmpC activity was measured by following the absorbance at 480 nm. Nitrocefin is a chromogenic substrate: while nitrocefin is yellow (lmax 390 nm), the product of its hydrolysis is red (lmax 486 nm, 17,000 M-1). AmpC beta lactamase was provided by Shoichet Lab, UCSF.\nBuffer: 20 mM phosphate buffer, pH 7.0 Triton X-100: No Detergent screen: 0.0001%, Detergent screen: 0.01%. Reagents/Controls: Buffer in columns 3 and 4 as negative control (no enzyme). 5.3 nM AmpC in columns 1, 2, 5-48. Titration of UCSF compound 9 control (from 10 mM, then 1:2) pin-transferred to column 2. Column 1 is neutral (100% activity). Assay Steps: Six uL of reagents were dispensed to 1536-well Greiner black clear bottom plates. Compounds and controls (23 nL) were transferred via Kalypsys PinTool. The plates were incubated for 15 min at room temperature, and then 2 uL of 800 uM solution of nitrocefin was added to start the reaction. The plates were immediately transferred to and read every 20 seconds for 4 min on ViewLux (Perkin-Elmer) High-throughput CCD imager using 480 nm absorbance protocol. During dispense, reagent bottles were kept submerged into 4 deg C water bath. Keywords: NIH Roadmap, MLSCN, MLI, MLSMR, qHTS, NCGC, AmpC Beta-Lactamase, Aggregation", "units": {"activity change, negative = inhibition": "%"}}
{"smiles": "COc1ccccc1CNC(=O)COC(=O)CNS(=O)(=O)c1ccc(NC(C)=O)cc1", "activity change, negative = inhibition": -14.1}
{"smiles": "CC[C@]12c3[nH]c4ccc(Cl)cc4c3CCN1C(=O)[C@@H](CC(=O)NCCN1CCOCC1)C[C@@H]2C(=O)N1CCN(C(=O)C2CC2)CC1", "activity change, negative = inhibition": 252}
{"smiles": "O=C1c2ccccc2NC(c2ccccn2)N1NS(=O)(=O)c1ccccc1", "note": "(stereo unspecified)", "activity change, negative = inhibition": -11.1}
{"smiles": "Cc1cc(C)cc(C(=O)NC2C(=O)N3C(C(=O)O)=C(CSc4nnc(C)s4)CSC23)c1", "note": "(stereo unspecified)", "activity change, negative = inhibition": -28.5}
{"smiles": "CCCc1nc(SCC(=O)N2CCCC2)c2c(=O)n(C)c(=O)n(C)c2n1", "activity change, negative = inhibition": 49.1}
{"smiles": "CC(C)CC(=O)N1CCN(Cc2cccc(Cl)c2)CC1", "activity change, negative = inhibition": -1.38}
{"smiles": "Cc1oc2nc(SCC(=O)Nc3ccc(S(N)(=O)=O)cc3)nc(NC(=O)c3ccccc3)c2c1C", "activity change, negative = inhibition": -28.2}
{"smiles": "COCCn1c(CN2CCC(Cc3ccccc3)CC2)nc2c1c(=O)n(C)c(=O)n2C", "activity change, negative = inhibition": 0.0682}
{"smiles": "C=CCC1=C/C(=C\\c2c(N)n3nc(CC(=O)N4CCOCC4)sc3nc2=O)C=C(OC)C1=O", "activity change, negative = inhibition": 26.6}
{"smiles": "Cc1ccc(-n2c(C)cc(C(=O)CSc3nnc4ccccn34)c2C)cc1", "activity change, negative = inhibition": -0.189}
{"smiles": "CSc1ccc(CCNC(=O)CS(=O)(=O)Cc2nc(-c3ccccc3F)oc2C)cc1", "activity change, negative = inhibition": 21.8}
{"smiles": "COCCn1c(CN(Cc2ccccc2)Cc2ccccc2)nc2c1c(=O)n(C)c(=O)n2C", "activity change, negative = inhibition": 176}
{"smiles": "CN(C)c1ccc(C(CNC(=O)c2ccc(F)cc2)c2c[nH]c3ccccc23)cc1", "note": "(stereo unspecified)", "Potency": "14.1 µM (active)"}
{"smiles": "Cn1nnnc1SCC(=O)Nc1cccc(S(=O)(=O)N2CCCCC2)c1", "activity change, negative = inhibition": -28.9}
{"smiles": "OCCNCCOc1ccc(Cl)c(Cl)c1", "activity change, negative = inhibition": -15.5}
{"smiles": "O=C(c1ccc(Cl)nc1)N1CCN(S(=O)(=O)c2ccc3c(c2)OCCO3)CC1", "activity change, negative = inhibition": 0.998}
{"smiles": "COc1ccc(C2CC(c3ccc(C)cc3)Nc3ncnn32)cc1", "note": "(stereo unspecified)", "activity change, negative = inhibition": 43.2}
{"smiles": "O=C(CSC(=S)N1CCOCC1)c1cc(Br)cc(Br)c1O", "Potency": "20 µM (active)"}
{"smiles": "COCCN(CCOC)S(=O)(=O)c1ccc(/C(O)=C(\\C#N)c2nc3ccccc3[nH]2)cc1", "activity change, negative = inhibition": -29.2}
{"smiles": "COc1ccc(CSc2nnnn2-c2ccc(O)cc2)cc1F", "Potency": "22.4 µM (active)"}
{"smiles": "Cc1cc(C)c(-c2csc(NC(=O)CCCc3nc4ccccc4c(=O)[nH]3)n2)c(C)c1", "Potency": "35.5 µM (active)"}
{"smiles": "CN(c1ccccn1)c1ncnc2[nH]ncc12", "activity change, negative = inhibition": 3.64}
{"smiles": "O=C(Cc1ccccc1)NCC1OCCc2ccccc21", "note": "(stereo unspecified)", "activity change, negative = inhibition": -17.1}
{"smiles": "O=C(CC1CCCCC1)NCc1ccco1", "activity change, negative = inhibition": -0.34}
{"smiles": "O=C(COC(=O)c1cc(=O)[nH]c2ccccc12)NCc1cccc(Cl)c1", "activity change, negative = inhibition": -23.1}
{"smiles": "CCN(CC)C(=O)C1CCC(C)(C(=O)O)C1(C)C", "note": "(stereo unspecified)", "activity change, negative = inhibition": -16.7}
{"smiles": "CC(=O)C1C(c2ccc(Cl)cc2)NC(=O)NC1(O)C(F)(F)F", "note": "(stereo unspecified)", "Potency": "44.7 µM (active)"}
{"smiles": "Cc1ccc(C(=O)NNC(=O)c2cc3cc4ccccc4nc3s2)cc1", "Potency": "22.4 µM (active)"}
{"smiles": "COc1ccc(CNC(=O)CN2C(=O)NC3(CCCc4sccc43)C2=O)cc1", "note": "(stereo unspecified)", "activity change, negative = inhibition": -9.03}
{"smiles": "CSc1ccccc1NC(=O)c1cc(C2CC2)on1", "activity change, negative = inhibition": -8.82}
{"smiles": "Cn1cccc1/C=C1\\SC(=S)N(NC(=O)c2ccc(Cl)cc2)C1=O", "activity change, negative = inhibition": -37.8}
{"smiles": "O=C1CCN(Cc2ccc([N+](=O)[O-])cc2)CCN1[C@H](CO)Cc1ccccc1", "activity change, negative = inhibition": 87.8}
{"smiles": "Cc1ccc(C(=O)NNC(=O)CSc2nnc3ccccn23)cc1", "activity change, negative = inhibition": -13.5}
{"smiles": "Cc1[nH]c2ccccc2c1CCN(Cc1cccs1)C(=S)NC(C)(C)C", "activity change, negative = inhibition": -0.689}
{"smiles": "Cc1cc(C)n(-c2ccc3nncn3n2)n1", "activity change, negative = inhibition": -5.01}
{"smiles": "CC(C)CCN1NC2(CCC(C)CC2)NC1=S", "note": "(stereo unspecified)", "activity change, negative = inhibition": -6.11}
{"smiles": "COc1cccc(NC(=S)N(CCc2c(C)[nH]c3ccccc23)Cc2ccco2)c1", "activity change, negative = inhibition": -26.2}
{"smiles": "Cc1ccccc1Nc1nnc(SCC(=O)c2cc3ccccc3o2)s1", "activity change, negative = inhibition": -49.2}
{"smiles": "Cc1cc(C)c(OCCN2CC(C)OC(C)C2)c(Br)c1", "note": "(stereo unspecified)", "activity change, negative = inhibition": 64.9}
{"smiles": "COc1ccc(CCNC(=O)C(=O)NCC2CCCN2S(=O)(=O)c2cccs2)cc1OC", "note": "(stereo unspecified)", "Potency": "31.6 µM (active)"}
{"smiles": "CN(C)/N=C/c1cc(Cl)cc([N+](=O)[O-])c1O", "activity change, negative = inhibition": -14.3}
{"smiles": "CNC(=S)N/N=C/c1cn(Cc2ccc(C)cc2)c2ccccc12", "activity change, negative = inhibition": -7.01}
{"smiles": "CCn1c(SCC(=O)Nc2ccc(OC)c(OC)c2)nnc1-c1c[nH]c2ccccc12", "Potency": "0.631 µM (active)"}
{"smiles": "COC(=O)C(C)NC(=O)COc1ccc2ccccc2c1", "note": "(stereo unspecified)", "activity change, negative = inhibition": -18.4}
{"smiles": "Cc1ccc(OCC(=O)NC(C)c2ccccc2)c([N+](=O)[O-])n1", "note": "(stereo unspecified)", "activity change, negative = inhibition": 7.38}
{"smiles": "CC(=O)c1ccccc1NC(=O)CC1(CC(=O)O)CCCCC1", "activity change, negative = inhibition": -18.6}
{"smiles": "COc1ccccc1C(=O)COC(=O)COc1ccc(C#N)cc1", "activity change, negative = inhibition": -21.5}
{"smiles": "C=CCN(CC=C)S(=O)(=O)c1ccc(C(=O)Nc2nc3c(s2)CCc2ccccc2-3)cc1", "Potency": "8.91 µM (active)"}
{"smiles": "CC1(C)C2CC=C(/C=N/NC(=O)c3ccc(Cl)cc3)C1C2", "note": "(stereo unspecified)", "Potency": "11.2 µM (active)"}
{"smiles": "CCN(CC)S(=O)(=O)c1ccc(CNC(=O)CN2C(=O)NC3(CCc4ccccc43)C2=O)cc1", "note": "(stereo unspecified)", "activity change, negative = inhibition": 1.91}
{"smiles": "O=[N+]([O-])c1cc(Cl)cc(/C=N/NC(=S)Nc2cc(S(=O)(=O)N3CCOCC3)ccc2Cl)c1O", "activity change, negative = inhibition": -46.8}
